A selection: hits, their analogues and other compounds. The true share with any hit is near 4.1%.
Rv3671c inh = Rv3671c serine protease inhibitors, primary screen, biochemical, fluorescence polarization, M. tuberculosis H37Rv; P9WHR9; inhibition, % at 5.96 µM; 0.048% of 320,000 active; AID 2606, 2010; in the data active = inhibition above about 38%;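 also: extracellular domain of Rv3671c used as enzyme; 0% = enzyme with DMSO and 100% = no enzyme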
Target sequence (P9WHR9 whole entry, looked up, the tested form may be a part): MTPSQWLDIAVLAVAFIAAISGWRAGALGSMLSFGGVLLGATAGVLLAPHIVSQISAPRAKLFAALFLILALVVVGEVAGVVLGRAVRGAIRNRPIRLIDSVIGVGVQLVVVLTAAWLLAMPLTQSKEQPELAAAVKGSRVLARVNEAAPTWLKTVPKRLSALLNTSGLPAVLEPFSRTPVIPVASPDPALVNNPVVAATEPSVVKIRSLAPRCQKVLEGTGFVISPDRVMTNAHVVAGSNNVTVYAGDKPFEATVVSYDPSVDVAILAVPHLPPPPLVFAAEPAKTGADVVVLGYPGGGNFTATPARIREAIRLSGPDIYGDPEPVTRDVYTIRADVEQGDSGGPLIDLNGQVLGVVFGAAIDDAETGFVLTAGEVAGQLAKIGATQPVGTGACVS
RecA intein inh = Mtb RecA intein splicing inhibitors, primary screen, biochemical, fluorescence, HTS. Protein RecA (Mycobacterium tuberculosis (strain ATCC 25618 / H37Rv)), P9WHJ3. cell-free RecA intein splicing. inhibition, % (test concentration not listed). 0.75% of 290,000 active; in the data active = inhibition above about 30%;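 also: 0% = vehicle wells and 100% = reference inhibitor control wells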
BH1578 lux ind = inducers of Vibrio cholerae quorum light production without autoinducers, primary screen, BH1578 luxS cqsA deficient, single point. 0.16% of 350,000 active. V. cholerae BH1578 lux reporter, luminescence, 6 h. activation, % at 18.7 µM. AID 588436, 2011; in the data active = activation mostly above about 9.7%, no sharp cut-off
FBA Mtb inh = Mtb FBA enzyme inhibitors, primary screen, biochemical, fluorescence, strain H37Rv; inhibition, % at 1 µM; Fructose-bisphosphate aldolase (Mycobacterium tuberculosis (strain ATCC 25618 / H37Rv)), …; 2.3% of 360,000 active; purified M. tuberculosis FBA, fluorescence read-out;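 also: 0% = vehicle and 100% = reference inhibitor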
GDH-TPI counter-1 = GDH-TPI coupling enzyme inhibitors, primary screen, artefact control for M. tuberculosis FBA inhibitor project, biochemical, absorbance, full deck. GDH-TPI coupled enzyme counterscreen, NADH absorbance. inhibition, % at 4.8 µM. 1.2% of 360,000 active. AID 588335, 2011; in the data active = inhibition above about 30%;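 also: 0% = DMSO wells and 100% = wells lacking the enzyme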
UGM FP inh = M. tuberculosis UGM enzyme inhibitors, primary screen, biochemical, fluorescence polarization, single point; UDP-galactopyranose mutase (Mycobacterium tuberculosis (strain ATCC 25618 / H37Rv)), …; purified UGM, fluorescence polarization probe displacement; inhibition, % at 10 µM; 0.06% of 320,000 active; AID 504406, 2011; in the data active = inhibition above about 10%, passing the limit was not always enough
Mtb FBA inh conf = M. tuberculosis aldolase blockers, biochemical, fluorescence, strain H37Rv, confirmation; AID 651616, 2012; shares compounds with FBA Mtb inh; 78% of 5,600 active; inhibition, % at 1 µM; purified M. tuberculosis FBA, fluorescence read-out;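 also: 0% = vehicle wells and 100% = reference inhibitor wells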
GDH-TPI counter-2 = GDH-TPI coupling enzyme inhibitors, artefact control for M. tuberculosis FBA inhibitor project, biochemical, fluorescence, high throughput; shares compounds with FBA Mtb inh; GDH-TPI coupled enzyme counterscreen; inhibition, % at 1 µM; 81% of 5,600 active; AID 652141, 2013; in the data active = inhibition above about 10%
Starred values were filed as active, the others as inactive. Rule as the data show it, unless noted: active = inhibition above about 27%; inactive = the rest.

Results for O=C(NNc1c(F)c(F)cc(F)c1F)C1CCN(S(=O)(=O)c2ccccc2F)CC1 ?
Rv3671c inh: 6; BH1578 lux ind: inactive; FBA Mtb inh: 2; GDH-TPI counter-1: -5; UGM FP inh: -3

What do the screens show for `N#CC1(C#N)C(c2ccccc2)OC23CCCCCC2C1(C#N)C(=N)O3` (centres undefined)?
Rv3671c inh: -8; RecA intein inh: -58; BH1578 lux ind: inactive; FBA Mtb inh: 41*; GDH-TPI counter-1: 2; UGM FP inh: 2; Mtb FBA inh conf: 40*; GDH-TPI counter-2: 34*

Results for Cn1c(CN2CCOCC2)nnc1SCC(=O)Nc1cc(Cl)ccc1Cl ?
Rv3671c inh: 6; BH1578 lux ind: 0; FBA Mtb inh: 27*; GDH-TPI counter-1: -6; UGM FP inh: -3; Mtb FBA inh conf: 1; GDH-TPI counter-2: -9

Results for CCOC(=O)C1=CCN(S(=O)(=O)c2ccccc2C)C1c1cccc(F)c1 (centres undefined) ?
FBA Mtb inh: 3

How did O=C(Cc1cc(=O)oc2cc(O)ccc12)N[C@@H](Cc1c[nH]c2ccccc12)C(=O)O do in these assays?
Rv3671c inh: 12; RecA intein inh: -19; BH1578 lux ind: inactive; FBA Mtb inh: 37*; GDH-TPI counter-1: 18; UGM FP inh: -1; Mtb FBA inh conf: active; GDH-TPI counter-2: 161*

Results for CCOC(=O)C1=C(C)OC(N)=C(C#N)C1c1cc2c(cc1[N+](=O)[O-])OCO2 (centres undefined) ?
Rv3671c inh: -28; RecA intein inh: -7; BH1578 lux ind: 0; FBA Mtb inh: 33*; GDH-TPI counter-1: 8; UGM FP inh: -1; Mtb FBA inh conf: 42*; GDH-TPI counter-2: 26*

Results for O=C(N/N=C/c1c(O)n(C2CCCCC2)c(=S)[nH]c1=O)c1ccccc1 ?
Rv3671c inh: 2; RecA intein inh: 15; BH1578 lux ind: 0; FBA Mtb inh: 3; GDH-TPI counter-1: 14; UGM FP inh: -4

Results for NC(c1csc(Nc2ccccn2)n1)c1ccccc1Cl (centres undefined) ?
BH1578 lux ind: 0; FBA Mtb inh: 6; GDH-TPI counter-1: 9

How did O=S(=O)(c1cccc(-c2cn3cccnc3n2)c1)N1CCCCCC1 do in these assays?
Rv3671c inh: -7; RecA intein inh: 3; BH1578 lux ind: inactive; FBA Mtb inh: 62*; GDH-TPI counter-1: 5; UGM FP inh: -2; Mtb FBA inh conf: 58*; GDH-TPI counter-2: 49*

How did Cc1c(OC(C)C(=O)NCc2ccncc2)ccc2c3c(c(=O)oc12)CCC3 (centres undefined) do in these assays?
Rv3671c inh: 2; RecA intein inh: -7; BH1578 lux ind: 0; FBA Mtb inh: 73*; GDH-TPI counter-1: 12; UGM FP inh: 0; Mtb FBA inh conf: 83*; GDH-TPI counter-2: 53*

What do the screens show for `CCOC(=O)c1c(NC(=O)COC(=O)CCOc2ccc(C)cc2)sc(C(=O)N(C)C)c1C`?
Rv3671c inh: 2; RecA intein inh: 4; BH1578 lux ind: -2; FBA Mtb inh: -3; GDH-TPI counter-1: 7; UGM FP inh: -1

How did c1ccc(-c2ccc(-c3ccccc3)[nH]2)cc1 do in these assays?
BH1578 lux ind: inactive; FBA Mtb inh: 64*; GDH-TPI counter-1: 18; Mtb FBA inh conf: 178*; GDH-TPI counter-2: 163*

Results for Cc1n[nH]c(=O)n(N=Cc2c[nH]c3ccccc23)c1=O ?
BH1578 lux ind: -5; FBA Mtb inh: -5; GDH-TPI counter-1: 8

Source: PubChem
